# SMN2 splice up: SMN2 splice variant enhancement. hit rate 2.8% among 210,000. HEK293 SMN2-luciferase splicing reporter, luminescence, 30-36 h. Potency, µM (top dose mostly 46.1 µM), usual class: activators; note: nearly all actives have a fitted effect of over 55% in size
#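 HEK293 cells carry an SMN2 […]–luciferase reporter in which exon 7 inclusion puts luciferase in frame. Cells were plated 10-12 h before compound addition, then incubated 30-36 h at 37C. ONE-Glo luminescence was read; sodium butyrate at 4.5 mM final served as control.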
# ELG1 genotoxic: induces genotoxicity in HEK293T cells with luciferase-tagged ELG1; HEK293T ELG1-luciferase reporter, luminescence, 16 h; Potency, µM (series often up to 46 µM), actives largely listed as activators; hit rate 1.3% among 330,000; AID 504466; note: nearly all actives have a fitted effect of over 60% in size
#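 Luminescence read-out: rising ELG1-luciferase signal, reflecting elevated ELG1 protein under genetic stress, flags genotoxic compounds. Cells were treated for 16 hr at 37 °C before ONE-Glo detection.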
# Luc counter: Kinase-Glo luciferase inhibition (counter-screen); Q27757; Kinase-Glo luciferase, ATP luminescence, 8 min; Potency, µM (highest dose often 38.3 µM), usual class: inhibitors; hit rate 0.28% among 200,000; note: nearly all actives have a fitted effect of over 60% in size
#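 Kinase-Glo luciferase light output from ATP and luciferin was measured with 10 uM ATP, within the enzyme's linear range. Buffer: 50 mM imidazole pH 7.2, 50 mM KCl, 7 mM MgCl2, 0.01% Tween 20, 0.05% BSA; luminescence read after 8 min at ambient temperature.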
# NPC1 prom act: activates the NPC1 promoter. Potency, µM (doses to about 9.22 µM), actives largely listed as activators. Huh7 NPC1 promoter luciferase reporter, 24 h. hit rate 2.4% among 320,000. AID 485313; note: nearly all actives have a fitted effect of over 60% in size
#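 Quantitative HTS used a cell-based reporter: Huh7 cells stably bearing the NPC1 promoter upstream of luciferase were treated with compounds for 24 h, and promoter activation was read as luminescence.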
# Rab9 promoter act: Rab9 promoter activation; Huh7 Rab9 promoter-luciferase reporter, luminescence, 24 h; Potency, µM (series often up to 9.22 µM), most hits filed as activators; hit rate 2.8% among 320,000; AID 485297; note: nearly all actives have a fitted effect of over 60% in size
#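 Luciferase signal after 10 min detection reagent at ambient indicates Rab9 promoter upregulation; stably transfected Huh7 cells were treated 24 h with compound in DMSO at 37 °C, 5% CO2.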
# FLuc modulator: firefly luciferase modulation, counter-screen for miR-21 project; P08659; purified FLuc, Km substrates, luminescence inhibition; Potency, µM (doses to about 57.5 µM), most hits filed as inhibitors; hit rate 6.9% among 360,000; AID 588342; note: nearly all actives have a fitted effect of over 55% in size
# Target sequence (P08659 whole entry, looked up): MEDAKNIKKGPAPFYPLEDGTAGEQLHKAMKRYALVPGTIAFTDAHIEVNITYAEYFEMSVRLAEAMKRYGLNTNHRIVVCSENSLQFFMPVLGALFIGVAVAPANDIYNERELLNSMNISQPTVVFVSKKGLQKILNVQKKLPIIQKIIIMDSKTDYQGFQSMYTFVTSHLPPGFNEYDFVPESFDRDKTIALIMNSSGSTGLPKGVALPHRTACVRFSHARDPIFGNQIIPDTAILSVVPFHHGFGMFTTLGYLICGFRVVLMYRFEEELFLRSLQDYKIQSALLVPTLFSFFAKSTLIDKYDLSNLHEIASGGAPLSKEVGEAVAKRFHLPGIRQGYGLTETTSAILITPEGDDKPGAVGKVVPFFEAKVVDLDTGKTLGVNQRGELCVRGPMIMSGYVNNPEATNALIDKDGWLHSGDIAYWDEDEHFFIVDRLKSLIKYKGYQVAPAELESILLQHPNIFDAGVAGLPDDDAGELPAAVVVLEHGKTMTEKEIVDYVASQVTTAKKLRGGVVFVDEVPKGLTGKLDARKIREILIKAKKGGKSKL
#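 Biochemical qHTS of compounds, final roughly 60 µM downward over six points, against 10 nM purified firefly luciferase using Km concentrations of substrates (10 uM D-luciferin, 10 uM ATP) in Tris acetate pH 7.5 buffer; luminescence output.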
# Hits are given with their value; n = inactive; u = inconclusive; x = not tested or not shown; [ ] = dose if it differs, or a comment. Only some compounds are listed: those with a hit (about 7.5% of all), similar ones and a draw of the others. Calls come from the whole dose curve; as a rule, active = well fitted curve in the direction sought with a large enough effect; inconclusive = small, poorly fitted or top-dose-only effect, or another doubt; inactive = no such curve, though single readings can be large; an effect the other way counts as inactive or inconclusive.
SMILES,SMN2 splice up,ELG1 genotoxic,Luc counter,NPC1 prom act,Rab9 promoter act,FLuc modulator
CCc1ccc2oc(-c3cc(NC(=O)c4cccs4)ccc3Cl)nc2c1,n,x,x,x,x,u
O=C(CSc1ccccc1C(=O)O)c1ccc(Cl)cc1,x,u,x,4µM,4µM,11µM
O=C(NCc1ccccc1)Nc1cccn(Cc2ccc(F)cc2)c1=O,n,n,n,n,n,u
CN1CCN(C(=O)CCN2C(=O)c3ccccc3C2=O)CC1,x,n,n,n,n,n
CCOC(=O)COc1ccccc1/C=C1/NC(=O)NC1=O,n,n,n,n,n,n
O=C(NCCN1CCOCC1)c1cc(-c2ccc(Cl)c(Cl)c2)on1,x,n,x,n,n,n
Cc1cc2cc(CN(CCN(C)C)C(=S)NCc3ccco3)c(=O)[nH]c2cc1C,n,n,n,n,n,n
CCCCC(=O)NCCc1c(Cc2ccccc2)[nH]c2ccccc12,n,x,n,x,x,x
Cc1csc2nc(-c3cccc(NC(=O)c4ccccc4F)c3)cn12,x,x,x,x,x,6.7µM
COc1ccc(S(=O)(=O)N(C)C[C@H]2Oc3ccc(NC(=O)Nc4c(C)noc4C)cc3C(=O)N([C@H](C)CO)C[C@@H]2C)cc1,x,n,x,x,x,x
Cc1ccc(Cn2nc(C)cc2C(=O)Nc2ccc(Cl)cc2)cc1,x,n,x,n,n,u
CC(Cc1cccnc1)NC(=O)c1cc(COc2ccc(F)cc2F)on1 (stereo not given),x,n,x,n,n,n
COc1ccccc1NC(=S)NC(=O)/C=C/c1ccco1,n,n,n,n,n,n
CCc1c(C)sc(NC(=O)c2cc(C(C)C)on2)c1C#N,n,n,n,n,n,u
Cc1nc2nc(-c3ccco3)nn2c(C)c1Cl,35µM,n,n,n,n,n
O=C(O)c1ccc(C=C(c2nc3ccccc3s2)c2nc3ccccc3s2)cc1,n,n,n,n,n,12µM
O=C(N/N=C/c1ccccc1C(F)(F)F)c1ccc(O)cc1,n,u,n,u,u,11µM
Cc1cccc(-c2noc(-c3ccc(NC4CCCC4)c([N+](=O)[O-])c3)n2)c1,x,x,x,x,x,n
Cc1cc(C(=O)CCC(=O)Nc2ncccc2O)c(C)s1,x,n,x,n,n,n
CC(CCO)Nc1nc2c(c(=O)n(C)c(=O)n2C)n1Cc1ccc(Br)cc1 (stereo not given),n,x,x,x,x,n
O=C(COc1ccccc1Cl)Nc1ccc2c(c1)C(=O)NC2=O,x,n,x,n,n,n
Cc1ccc2oc(-c3ccc(C)c(NC(=O)c4ccc(-c5ccccc5[N+](=O)[O-])o4)c3)nc2c1,n,x,x,x,x,10.7µM
N#CC1(C#N)CC(C=O)=C(N)C1(C#N)CC(=O)C12CC3CC(CC(C3)C1)C2 (stereo not given),n,n,n,n,n,n
O=C(Oc1ccc(-c2csnn2)cc1)C1CC1,x,n,x,n,n,17µM
COc1ccc(OC)c(NC(=O)c2nnn(CC(=O)Nc3ccc(C(C)C)cc3)c2N)c1,x,x,x,x,x,n
SMILES,SMN2 splice up,ELG1 genotoxic,Luc counter,NPC1 prom act,Rab9 promoter act,FLuc modulator
Cc1ccccc1CSc1ncc(Cl)c(C(=O)Nc2nc3ccc(F)cc3s2)n1,n,x,x,x,x,n
O=C(CSc1n[nH]c(=O)n1C1CC1)NCc1ccccc1,x,n,x,n,n,n
c1ccc2c(c1)CCCN2c1nc2ccccc2n2cnnc12,n,n,n,n,n,15µM
Cc1ccc(NC(=O)c2ccc(OC(=O)COc3ccc(Cl)cc3C)cc2)cc1,12.6µM,u,n,3.98µM,3.55µM,u
Cc1cc(C(=O)Nc2ccc(S(=O)(=O)Nc3onc(C)c3C)cc2)c(C)o1,n,n,n,n,n,u
COC(=O)CSc1cnc2ccccc2n1,n,x,n,x,x,n
Cn1cc([N+](=O)[O-])c(C(=O)NCc2cc3ccccc3[nH]2)n1,n,n,n,n,n,n
COc1ccc(NC(=O)CCCc2ccc(OC)c(C)c2)cc1,x,n,x,n,n,n
COc1ccc(OC)c(NC(=O)CSc2nc3nc(C)cc(C)n3n2)c1,x,n,x,n,n,n
Cc1cc(Cl)ccc1OCc1nc(-c2ccc(-n3cccc3)cc2)no1,n,x,x,x,x,n
CCOC(=O)c1cnn(-c2cc(C)nc3c(-c4ccccc4)c(C)nn23)c1N,n,n,n,n,n,n
CCCc1cc(=O)[nH]c(SCC(=O)c2[nH]c(C)c(C(=O)OCC)c2C)n1,n,n,n,n,n,n
CCOc1ccc(NC(=O)c2c(C)oc3nc(C)nc(N4CCOCC4)c23)cc1,x,x,x,x,x,n
COc1ccccc1C(=O)Nc1nnc(-c2ccco2)s1,11µM,1.6µM,n,n,u,2.7µM
Cc1ccccc1C(=O)Nc1cccc(-c2cn3cccnc3n2)c1,x,x,x,x,x,n
CCOC(=O)c1cnc(Nc2nc3ccccc3o2)nc1C,n,x,2µM,u,u,0.379µM
O=C(O)c1ccccc1SCc1cn2cc(Br)ccc2n1,u,u,n,u,u,9.5µM
COc1ccccc1/C=C/c1onc(C)c1S(=O)(=O)N1CCC(C(=O)N2CCC(C)CC2)CC1,x,x,x,x,x,n
O=C(NC1CCCC1)c1cc(-c2ccc(Cl)cc2Cl)on1,x,1.3µM,x,1µM,3.55µM,0.849µM
C=CCSc1nncn1/N=C/c1ccc(OC)cc1,13µM,21µM,n,2.8µM,2.2µM,6.7µM
Cc1cc(C(=O)Nc2nc3c(s2)CCCC3)cs1,u,u,u,u,1µM,0.6µM
C/C(=N\NC(=O)c1cc(Br)ccc1O)c1ccccn1,x,21µM,x,u,u,17µM
Cc1cccc2cc(-c3nc4ccc(C(=O)O)cc4[nH]3)c(=O)oc12,x,u,x,u,u,0.43µM
COC(=O)c1ccc(C2Nc3c(C)cccc3-c3cc(C)nn32)cc1 (stereo not given),n,x,x,x,x,n
Cc1ccccc1OCC(=O)Nc1nnc(-c2ccco2)s1,x,n,x,n,n,n
SMILES,SMN2 splice up,ELG1 genotoxic,Luc counter,NPC1 prom act,Rab9 promoter act,FLuc modulator
COc1ccc(-n2nc(C(=O)Nc3cccc(C)n3)c3c4ccccc4n(C)c3c2=O)cc1,n,x,x,x,x,n
O=C1/C(=C/c2ccc3c(c2)OCO3)Oc2cc(OCC(=O)N3CCC[C@H]3C(=O)O)ccc21,x,n,x,n,n,0.54µM
CC(=O)c1c(C)[nH]c(C(=O)N2CCN(c3ccccn3)CC2)c1C,x,n,x,n,n,n
CCN(C(=O)Nc1cccc(Cl)c1)c1ccccc1,x,n,x,n,n,n
CC(C)(C)c1ccc(Cn2ccc(-c3ccc4c(c3)OCO4)n2)cc1,n,n,n,n,n,27µM
O=C(CS(=O)(=O)c1ccccc1)c1ccc2c(c1)OCCO2,n,u,10µM,2.8µM,2.8µM,6µM
O=C(NNC(=O)c1cc(-c2ccncc2)nc2ccccc12)c1ccccc1F,x,n,x,n,n,23.9µM
O=C(Nc1ccc2c(c1)OCO2)c1ccc(COc2ccc3c(c2)CCC3)o1,11µM,u,n,u,4µM,19µM
Cc1nc2cc(-c3ccc(Cl)cc3)nn2c(NCCN(C)C)c1C,x,u,n,u,n,13.5µM
CCn1c(C)nc2cc(C(=O)N/N=C(\C)c3ccccc3O)ccc21,u,n,n,u,u,13µM
COc1ccc(Nc2ncnc3c2nc2n3CCCCC2)cc1,x,x,x,x,x,17µM
Cc1ccc(-c2cn3c(=O)cc(C)[nH]c3n2)cc1,10µM,u,n,1.6µM,0.79µM,0.85µM
